Test results from ChEMBL document CHEMBL3988442, “University of Dundee, Small-Polar-MMV Screening Library” (2021).
Hit rate of the full screen: of about 69,000 compounds, about 950 (1.4%) showed an effect of 50% or more. What follows is part of a selection rich in strong results, with near analogues and random picks from the rest.

Test system: Mycobacterium tuberculosis
Experiment: Cornell M. t heat shock assay; further: in the data most compounds retested in dose-response had high values
Format: functional, organism-based
Set-up: dose or concentration left out as unconfirmed

Compared with `COCCN(CC1CC1)c1nc(CCN)nc2sc(C)c(C)c12`, `Cc1sc2nc(CCN)nc(N(CCN(C)C)CC3CCCO3)c2c1C` (centres undefined) is lower in “Percent Effect” value: 9.263% for the first, -25.67% for the second.

Going from `CCN(CCN(C)C)c1nc(CCN)nc2sc(C)c(C)c12` to `CCCN(CC)c1cc(C2CCNCC2)nc(C)n1`, the “Percent Effect” value falls from 91.54% to -15.84%.

Compared with `COc1cc(N2C[C@H]3CCC[C@@H](CN(C)C)[C@H]3C2)ncn1.O=C(O)C(F)(F)F`, `CN(C)[C@@H]1CCN(C(=O)Cc2cccs2)[C@H]1Cc1cnn(C)c1.O=C(O)C(F)(F)F` is higher in “Percent Effect” value: -30.27% for the first, 5.582% for the second.

First: O=C1CCCC2=C1C(c1ccc(Cl)cc1Cl)Nc1nonc1N2 (centres undefined)
Second: CCN(Cc1c(F)cccc1Cl)c1cc(C2CCNCC2)nc(C)n1
The “Percent Effect” value of the first is lower: 15.96% for the first, 69.57% for the second.

First: O=C(O)C(F)(F)F.O=C(c1c[nH]cn1)N1CCC(F)(F)C2(CCN(c3ncccn3)C2)C1 (centres undefined)
Second: O=C(O)C(F)(F)F.O=C(c1c[nH]cn1)N1CCC(F)(F)C2(CCN(c3cccc(F)c3)C2)C1 (centres undefined)
The “Percent Effect” value of the first is lower: -10.36% for the first, 53.67% for the second.

Going from `O=C(O)C(F)(F)F.O=C(O)C(F)(F)F.O=C(O)CN1CCC(F)(F)C2(CCN(c3ccccn3)C2)C1` (centres undefined) to `O=C(O)C(F)(F)F.O=C(O)C(F)(F)F.O=C(O)CN1CCC(F)(F)C2(CCN(c3ccccc3)C2)C1` (centres undefined), the “Percent Effect” value rises from -7.749% to 100.8%.

First: FC1(F)CCN(Cc2cccnc2)CC12CCN(c1ccccn1)C2.O=C(O)C(F)(F)F.O=C(O)C(F)(F)F.O=C(O)C(F)(F)F (centres undefined)
Second: FC1(F)CCN(Cc2cccnc2)CC12CCN(c1ccccc1)C2.O=C(O)C(F)(F)F.O=C(O)C(F)(F)F.O=C(O)C(F)(F)F (centres undefined)
The “Percent Effect” value of the first is lower: 8.031% for the first, 107.1% for the second.

First: O=C(CO)N1CCC(F)(F)C2(CCN(c3ccccc3)C2)C1.O=C(O)C(F)(F)F (centres undefined)
Second: O=C(O)C(F)(F)F.O=C(O)C(F)(F)F.O=C(c1c[nH]cn1)N1CCC(F)(F)C2(CCN(c3ccccn3)C2)C1 (centres undefined)
The “Percent Effect” value of the first is higher: 34.47% for the first, 6.804% for the second.

Going from `FC1(F)CCN(Cc2ccncc2)CC12CCN(c1cccnc1)C2.O=C(O)C(F)(F)F.O=C(O)C(F)(F)F.O=C(O)C(F)(F)F` (centres undefined) to `COCCO[C@H]1CCN(Cc2cccnc2)[C@H]1Cc1cccnc1.O=C(O)C(F)(F)F.O=C(O)C(F)(F)F.O=C(O)C(F)(F)F`, the “Percent Effect” value falls from -5.593% to -30.96%.

Going from `Cc1ccc(C(=O)N2CCC3(CCN(C(=O)c4cccnc4)C3)CC2)o1.O=C(O)C(F)(F)F` to `COCCO[C@@H]1CCN(C(=O)c2ccc(C)o2)[C@@H]1Cc1cccnc1.O=C(O)C(F)(F)F`, the “Percent Effect” value rises from 1.785% to 104.5%.

First: COC(=O)CC(C)(C)CC(=O)N1CCC(C(F)(F)F)CC1
Second: CS(=O)(=O)N[C@H]1CCO[C@]2(CCN(C(=O)c3ccccn3)C2)C1.O=C(O)C(F)(F)F
The “Percent Effect” value of the first is lower: -1.161% for the first, 72.36% for the second.

Compared with `Cc1nn(C)cc1S(=O)(=O)NCC(c1ccccc1)N1CCCCCC1.Cl` (centres undefined), `c1ccc(CNc2ccccc2N2CCCC2)nc1` is higher in “Percent Effect” value: -15.55% for the first, 50.65% for the second.

Going from `CN(C)CCNCCC(Cc1ccccc1)C1CCOC(C)(C)C1.O=C(O)C(=O)O` (centres undefined) to `CN(C)CCNC(=O)c1sc2ccccc2c1C1CCC(CN)CC1.Cl` (centres undefined), the “Percent Effect” value rises from -22.2% to 20.1%.

First: Cl.FC(F)(F)c1nc(C2CCNCC2)no1
Second: Cc1nc(NCc2ccc(C)o2)cc(C2CCNCC2)n1
The “Percent Effect” value of the first is higher: -8.269% for the first, -22.33% for the second.

Compared with `COCCN1CCC2(CC1)CC(NCc1ccc(C)s1)c1ccccc12.O=C(O)C(F)(F)F.O=C(O)C(F)(F)F` (centres undefined), `COCCN(C)C1COC2(CCN(Cc3ccccn3)CC2)C1.O=C(O)C(F)(F)F.O=C(O)C(F)(F)F` (centres undefined) is lower in “Percent Effect” value: 1.76% for the first, -27.77% for the second.

Compared with `Cc1nc(CN2C[C@@H]3CN(C(=O)c4cccn4C)C[C@@H]3C2=O)cs1.O=C(O)C(F)(F)F`, `Cn1cccc1C(=O)NC[C@]12COC[C@H]1CN(Cc1nccs1)C2.O=C(O)C(F)(F)F` is lower in “Percent Effect” value: -10.46% for the first, -42.54% for the second.

First: O=C(O)C(F)(F)F.O=C(c1ccc(F)cc1)N1C[C@H]2CCC[C@@]2(COCc2ccccn2)C1
Second: O=C(O)C(F)(F)F.O=C(c1cnccn1)N1CC2(CCN(Cc3ccsc3)C2)C1
The “Percent Effect” value of the first is higher: 7.203% for the first, -14.16% for the second.

Going from `CN1CCCC(c2cccc(-c3cccc(Cl)c3)n2)C1` (centres undefined) to `Cc1nc(-c2ccc(F)cc2)cc(C2CCNCC2)n1`, the “Percent Effect” value rises from -13.07% to -9.323%.

Going from `CN(Cc1c(F)cccc1Cl)C(=O)Cn1cnc(C#N)n1` to `N#Cc1ncn(CC(=O)Cc2c(F)cccc2Cl)n1`, the “Percent Effect” value rises from -1.386% to 85.52%.

Going from `N#Cc1ncn(Cc2c(F)cccc2Cl)n1` to `Cc1nc(NCc2cccc(F)c2)cc(C2CCNCC2)n1.Cl`, the “Percent Effect” value falls from -2.259% to -3.606%.

Compared with `CCc1ccc(CN2CCCCC2c2n[nH]cc2-c2cc(C)no2)cc1.Cl` (centres undefined), `Cc1nc(N2CCCC2)ccc1NCc1ccccn1` is lower in “Percent Effect” value: 16.34% for the first, 4.716% for the second.

First: CS(=O)(=O)N[C@@H]1CCO[C@]2(CCN(C(=O)c3cnccn3)C2)C1
Second: CS(=O)(=O)N[C@@H]1CCO[C@]2(CCN(C(=O)c3cscn3)C2)C1
The “Percent Effect” value of the first is higher: 9.518% for the first, -9.704% for the second.

Going from `CCC(N)C(=O)N1CCC(OCc2ccc(Cl)c(Cl)c2)CC1.Cl` (centres undefined) to `COCCO[C@@H]1CCN(C(=O)c2ccc(C)o2)[C@@H]1Cc1cnn(C)c1`, the “Percent Effect” value falls from 20.26% to 11.53%.

Going from `CCn1ccnc1CNc1nccc(-c2c(C)nn(C)c2C)n1` to `CCn1ccnc1CNCc1ccc(C)cc1OC(C)(C)C`, the “Percent Effect” value rises from 4.641% to 55.22%.

Compared with `Cc1ccc(CNCc2nccn2C)c(OC(C)(C)C)c1`, `Cc1ccc(CNC(=O)NCc2nccn2C)c(OC(C)(C)C)c1` is lower in “Percent Effect” value: 50.94% for the first, 2.123% for the second.

First: CCn1ccnc1CNCC1CCCN1c1cccnn1 (centres undefined)
Second: Cc1ccc(CNCc2nccn2C)c(OCC2CC2)c1
The “Percent Effect” value of the first is lower: 2.735% for the first, 39.25% for the second.

First: COc1nccnc1N1C[C@@H]2CC[C@H](C1)N(CC=C(C)C)C2=O
Second: COc1ccc2[nH]c(CNc3cc(C4CCNCC4)nc(C)n3)cc2c1
The “Percent Effect” value of the first is lower: -19.62% for the first, 101.5% for the second.

First: CC[C@@H]1N(Cc2ccc(C)o2)CCC[C@]12CCC(=O)N2CCOC.O=C(O)C(F)(F)F
Second: Cc1cccc(CN2CCc3nnc(CN4CCCC4=O)n3CC2)n1.O=C(O)C(F)(F)F
The “Percent Effect” value of the first is higher: -28.97% for the first, -34.57% for the second.

Going from `COCCNC(=O)c1sc2ccccc2c1C1CCC(CN)CC1.Cl` (centres undefined) to `Cl.NCC1CCC(c2c(C(=O)NCCO)sc3ccccc23)CC1` (centres undefined), the “Percent Effect” value rises from 16.29% to 85.23%.

First: CC(C)c1n[nH]c(C(=O)Nc2ccccn2)c1Br
Second: Cc1ccnc(NC(=O)c2[nH]nc(C(C)C)c2Br)c1
The “Percent Effect” value of the first is lower: -0.4918% for the first, 68.96% for the second.

First: CC(C)c1n[nH]c(C(=O)Nc2cc[nH]n2)c1Br
Second: Cc1cc(C(=O)NCc2ccco2)nn1C
The “Percent Effect” value of the first is lower: 4.113% for the first, 12.62% for the second.

Going from `O=C(O)C(F)(F)F.O=C(O)C(F)(F)F.c1cncc(O[C@@H]2CC[C@H]3[C@H]2OCCN3C2CCCC2)c1` to `O=C(O)C(F)(F)F.O=C(O)C(F)(F)F.O=C(c1ccncc1)N1CC[C@@H]2CN(C3CCOCC3)CCO[C@@H]2C1`, the “Percent Effect” value rises from -35.82% to 7.278%.

Going from `CN(Cc1cc2cc(F)ccc2[nH]1)c1cc(C2CCCNC2)ncn1` (centres undefined) to `Cc1nc(C2CCNCC2)cc(N(C)Cc2cc3cc(F)ccc3[nH]2)n1`, the “Percent Effect” value rises from 27.99% to 81.43%.

First: CCN(Cc1ccncc1)c1cc(C2CCNCC2)nc(C)n1
Second: O=C1NCCN1CCNc1cc(-c2ccncc2)nc2ccnn12
The “Percent Effect” value of the first is higher: -13.1% for the first, -39.13% for the second.

Compared with `COc1ccc(CNC(C)c2ccccc2Cl)c(OC)c1OC.Cl` (centres undefined), `CC(NC(=O)OC(C)(C)C)c1nnc(S(=O)(=O)Cc2ccccc2Cl)o1` (centres undefined) is higher in “Percent Effect” value: -26.61% for the first, 10.13% for the second.

Compared with `COc1c(CNC2CCSc3ccc(F)cc32)c(C)nn1C.Cl` (centres undefined), `CNC(C(=O)OC)c1cc(F)ccc1F.Cl` (centres undefined) is lower in “Percent Effect” value: 15.14% for the first, 1.092% for the second.

Compared with `Cc1cc(=O)[nH]c(-n2nc(C)c(CCC(=O)NCc3ccco3)c2C)n1`, `Cc1cc(=O)[nH]c(-n2nc(C)c(CCC(=O)NCc3cccs3)c2C)n1` is higher in “Percent Effect” value: 61.79% for the first, 102.2% for the second.

Going from `Cc1ccn(CCC(=O)NCc2ccco2)n1` to `Cc1noc(C)c1CCC(=O)NCCc1cccs1`, the “Percent Effect” value rises from 6.355% to 11.5%.

Compared with `Cc1nc2c(c(C)c1CC(=O)NCc1cccs1)c(=O)[nH]n2C`, `Cn1c2ncccc2c(=O)n1CC(=O)NCCC1=CCCCC1` is lower in “Percent Effect” value: 11.25% for the first, -2.25% for the second.

First: O=S(=O)(CCO)CCc1ccccc1Cl
Second: Cc1ccccc1CS(=O)(=O)c1nnc(C(C)NC(=O)OC(C)(C)C)o1 (centres undefined)
The “Percent Effect” value of the first is lower: 17.45% for the first, 89.48% for the second.

Going from `CCN1CCc2c(sc3c2C(=O)NC(/C=C\c2ccccc2)N3)C1` (centres undefined) to `c1ccc(N2CCCC2)c(NCc2ccncc2)c1`, the “Percent Effect” value rises from -24.35% to -19.28%.

Compared with `CCCc1nn(Cc2ccc(Br)s2)c(=O)o1`, `CCC(C)NC(=O)Cn1ccc2c(C)nn(CC)c2c1=O` (centres undefined) is lower in “Percent Effect” value: 31% for the first, -10.24% for the second.

First: CCC(=O)N1CCN(C(=O)Cn2cccn2)CC1
Second: CCC(=O)N1CCN(C(=O)CCn2cccn2)CC1
The “Percent Effect” value of the first is higher: 62.88% for the first, 10.75% for the second.

First: CC(C)CN1CCN(C(=O)CCn2cccn2)CC1
Second: O=C(O)C(F)(F)F.c1ccc(CN2Cc3nccn3CC(Cn3cccn3)C2)nc1 (centres undefined)
The “Percent Effect” value of the first is higher: 37.09% for the first, 11.05% for the second.

First: CC1(C)Cc2cc(-c3cncn3CCNC3CCS(=O)(=O)C3)ccc2O1.Cl (centres undefined)
Second: C[C@H](NC(=O)OC(C)(C)C)c1nnc(S(=O)(=O)Cc2cccc(F)c2)o1
The “Percent Effect” value of the first is higher: 8.949% for the first, -6.703% for the second.

Compared with `CN(C)CCN1CCCC12CCN(C(=O)c1ccncc1)CC2.O=C(O)C(F)(F)F.O=C(O)C(F)(F)F`, `CC(NC(=O)OC(C)(C)C)c1nnc(S(=O)(=O)Cc2ccc(Cl)cc2)o1` (centres undefined) is higher in “Percent Effect” value: 6.106% for the first, 103.1% for the second.

First: Cl.N[C@@H](Cc1ccccc1)c1nnc(S(=O)(=O)Cc2ccc(Cl)cc2)o1
Second: Cc1noc(C(C)NC(=O)[C@@H](C)NC(=O)OC(C)(C)C)n1 (some centres undefined)
The “Percent Effect” value of the first is lower: -31.2% for the first, 4.198% for the second.
